A selection: hits, their analogues and other compounds. The true share with any hit is near 1.8%.
Fam108B counter – counter-screen for RBBP9 inhibitors: inhibitors of mouse Fam108B | inhibition, % at 9.51 µM | 0.33% of 300,000 active | AID 1947 | recombinant Fam108B, FP-Rh probe fluorescence polarization;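 active = inhibition above the screen mean inhibition plus 3 SD, computed separately per campaign, cut at about 18% in these data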;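 note: inhibitors lower polarization as less probe binds the enzyme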
PME-1 primary – blocks human protein phosphatase methylesterase 1; Q9Y570; recombinant PME-1, FP-Rh probe fluorescence polarization; inhibition, % at 5.9 µM; 0.53% of 320,000 active; AID 2130;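 active = inhibition above the campaign mean of all compounds plus 3 SD, cut at about 26% in these data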;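 note: competitive labeling of PME-1 active site by serine hydrolase directed probe; 0% = PME-1 with DMSO and 100% = wells lacking PME-1 enzyme; inhibitors block probe labeling so polarization falls and inhibition rises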
LYPLA1 inh – LYPLA1 (human) inhibition in PME1 counter-screen; recombinant LYPLA1, FP-Rh probe fluorescence polarization; 0.16% of 320,000 active; inhibition, % at 5.9 µM;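 active = inhibition above the mean of all tested compounds plus 3 SD, set per campaign, cut at about 14% in these data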;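 note: inhibitors block serine hydrolase probe labeling of LYPLA1 so polarization falls; 0% = enzyme with DMSO and 100% = wells lacking LYPLA1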
LYPLA2 counter – blocks human lysophospholipase 2, a PME1 counter-screen; O95372; recombinant LYPLA2, FP-Rh probe fluorescence polarization; inhibition, % at 5.9 µM; 0.38% of 320,000 active;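 active = inhibition above the screen-wide mean plus 3 SD, limit set per campaign, cut at about 26% in these data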;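 note: 0% = LYPLA2 with DMSO and 100% = wells lacking LYPLA2 enzyme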
GSTO1 inh – counter-screen for RBBP9 inhibitors: inhibitors of human GSTO1; recombinant GSTO1, activity-based probe fluorescence polarization; inhibition, % at 5.96 µM; AID 1974; 1.1% of 300,000 active; P78417;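 active = inhibition above the campaign mean inhibition plus 3 SD, cut at about 35% in these data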;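 note: 0% = GSTO1-1 with DMSO and 100% = wells lacking GSTO1-1 enzyme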
PAD4 FP inh – blocks human protein arginine deiminase 4. AID 485272. recombinant PAD4, RCA probe fluorescence polarization. inhibition, % at 6.36 µM. 0.41% of 330,000 active;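 active = percent inhibition above a cutoff equal to the mean of all tested compounds plus 3 SD, cut at about 15% in these data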;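 note: 0% = PAD4 with RCA probe and DMSO and 100% = probe without PAD4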
GSTO1 confirm – GSTO1 (human) inhibition, confirmation; shares compounds with GSTO1 inh; recombinant GSTO1, probe fluorescence polarization; inhibition, % at 5.96 µM; 54% of 2,400 active;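 active = inhibition above the primary screen's cutoff, its mean inhibition plus 3 SD, cut at about 35% in these data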;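 note: loss of polarization as inhibitors block binding of rhodamine sulfonate ester activity probe; 0% = GSTO1 with DMSO and 100% = wells lacking GSTO1 enzyme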
GSTO1 ABPP inh – inhibitors of recombinant human GSTO1. gel ABPP SE-Rh probe fluorescence. shares compounds with GSTO1 inh. AID 463110. inhibition, % at 1 µM. 30% of 130 active;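 active = inhibition of the enzyme GSTO1 above about 75%, limit read from the data; inactive = inhibition below that limit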
Starred values were filed as active, the others as inactive.

How did COC(=O)CCCC1=CC2=C(c3ccccc3)C(=O)C(C)(OC(=O)C3CCCC3)C(=O)C2=CN1Cc1ccc2c(c1)OCO2 (centres undefined) do in these assays?
Fam108B counter: 0.7; PME-1 primary: -3.6; LYPLA1 inh: -5.0; LYPLA2 counter: -5.3; GSTO1 inh: 48.2*; PAD4 FP inh: -0.4; GSTO1 confirm: 13.4

Results for O=C1/C(=N\S(=O)(=O)c2cccs2)C([n+]2ccc(CCCc3ccccc3)cc2)=C([O-])c2ccccc21 ?
Fam108B counter: 5.8; PME-1 primary: 3.3; LYPLA1 inh: 1.4; LYPLA2 counter: 2.9; GSTO1 inh: 78.8*; PAD4 FP inh: 1.1; GSTO1 confirm: 84.4*

How did CCC1OC23CCCCC2C(C#N)(C(=N)O3)C1(C#N)C#N (centres undefined) do in these assays?
Fam108B counter: 0.3; PME-1 primary: 9.5; LYPLA1 inh: 8.7; LYPLA2 counter: 12.6; GSTO1 inh: 5.6; PAD4 FP inh: 7.6

What do the screens show for `CC1(OC(=O)CCc2ccccc2)C(=O)C=C2C=C(c3ccc(C#N)cc3)N(c3ccccc3)C=C2C1=O` (centres undefined)?
Fam108B counter: 2.8; PME-1 primary: -3.7; LYPLA1 inh: -0.1; LYPLA2 counter: -4.7; GSTO1 inh: 21.1; PAD4 FP inh: -10.5

What do the screens show for `CCOc1ccc(CNc2ccc(N3CCCC3)cc2)cc1`?
Fam108B counter: 1.9; PME-1 primary: 2.2; LYPLA1 inh: -0.1; LYPLA2 counter: 4.0; GSTO1 inh: 66.2*; PAD4 FP inh: -2.9; GSTO1 confirm: 55.4*

What do the screens show for `COCc1[nH][nH]c(=O)c1/C=N/N1CCOCC1`?
Fam108B counter: 3.6; PME-1 primary: 4.1; LYPLA1 inh: -2.0; LYPLA2 counter: -8.4; GSTO1 inh: 38.3*; PAD4 FP inh: -8.1; GSTO1 confirm: 5.8

How did COc1cc2c(cc1OC)C(c1ccccc1)N(C(=O)CCl)CC2 (centres undefined) do in these assays?
Fam108B counter: 2.7; PME-1 primary: 9.9; LYPLA1 inh: 0.6; LYPLA2 counter: -2.8; GSTO1 inh: 88.1*; PAD4 FP inh: 5.5; GSTO1 confirm: 95.7*; GSTO1 ABPP inh: 75.0*

How did Cc1ccc(C2OC34CCCCCC3C(C#N)(C(=N)O4)C2(C#N)C#N)cc1 (centres undefined) do in these assays?
Fam108B counter: 3.0; PME-1 primary: 0.9; LYPLA1 inh: -0.8; LYPLA2 counter: -1.3; GSTO1 inh: -2.9; PAD4 FP inh: 2.4

What do the screens show for `O=C(CN1C(=O)C(c2ccccc2)Oc2cccnc21)NCc1ccccc1F` (centres undefined)?
Fam108B counter: -1.5; PME-1 primary: 0.1; LYPLA1 inh: -5.8; LYPLA2 counter: -3.7; GSTO1 inh: 6.2; PAD4 FP inh: 0.1

What do the screens show for `CC1(C)CCC/C(=C\c2ccccc2)C1=O`?
Fam108B counter: 4.5; PME-1 primary: -1.6; LYPLA1 inh: 3.3; LYPLA2 counter: 1.2; GSTO1 inh: -1.7; PAD4 FP inh: -3.8

What do the screens show for `CS(=O)(=O)c1ccc2c(c1)sc1nc(=O)c(/C=C3/C=CC(=O)C(O)=C3)c(N)n12`?
Fam108B counter: -0.9; PME-1 primary: -13.6; LYPLA1 inh: -13.6; LYPLA2 counter: -16.8; GSTO1 inh: 43.6*; PAD4 FP inh: -5.1; GSTO1 confirm: 32.5

Results for COc1ccc(/C=C(\C#N)C(=O)Nc2cccc(C)n2)cc1 ?
Fam108B counter: 2.8; PME-1 primary: 3.6; LYPLA1 inh: 1.1; LYPLA2 counter: 8.3; GSTO1 inh: 13.2; PAD4 FP inh: 1.2

How did NS(=O)(=O)c1ccc(N/C=C\C(=O)c2ccc(F)cc2)cc1 do in these assays?
Fam108B counter: -1.3; PME-1 primary: 3.9; LYPLA1 inh: 1.0; LYPLA2 counter: 2.1; GSTO1 inh: 1.6; PAD4 FP inh: -2.3

Results for CC(CCc1ccccc1)NC(=O)COC(=O)c1cc(NS(=O)(=O)c2ccc(Cl)c([N+](=O)[O-])c2)ccc1O (centres undefined) ?
Fam108B counter: -0.3; PME-1 primary: 19.0; LYPLA1 inh: -12.6; LYPLA2 counter: -12.7; GSTO1 inh: 43.0*; PAD4 FP inh: -4.2; GSTO1 confirm: 48.8*

Results for CC(C)Cc1nnc(NC(=O)CN2C(=O)NC3(CCCC3)C2=O)s1 ?
Fam108B counter: 0.1; PME-1 primary: -0.4; LYPLA1 inh: 2.4; LYPLA2 counter: 2.1; GSTO1 inh: -1.2; PAD4 FP inh: 2.0
